Source: PubChem BioAssay (Tox21)
A number with no mark means an inactive call. Inconclusive results are not listed. Where a call stands in place of a potency, no number is given. The source made the active and inactive calls. Unless noted, calls follow the shape of the full dose curve.

Assays:
[1] = Nuclear factor erythroid 2-related factor 2/antioxidant responsive element (Nrf2/ARE) small molecule agonists: qHTS cell viability counter screen in human keratinocytes (AID 1919968; active = well fitted curve in the direction sought with a large enough effect in the repeat runs; an effect the other way counts as inactive or inconclusive; also: nearly all actives have a fitted effect of over 55% in size)
In short: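 Cells of the KeratinoSens line were plated at 1,500 per well and left for 5 h before compound transfer from DMSO stocks. After a 23 h incubation (37 C, 5% CO2), CellTiter-Fluor was added. Signal was taken as fluorescence intensity 1 h later.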

[2] = Nuclear factor erythroid 2-related factor 2/antioxidant responsive element (Nrf2/ARE) small molecule agonists: luciferase reporter gene qHTS assay in human keratinocytes (AID 1919969); also: nearly all actives have a fitted effect of over 35% in size; also: potency is read from the fitted curve at half-maximal effect
[3] = target: Gonadotropin-releasing hormone receptor (Homo sapiens) (UniProt P30968); experiment: Human gonadotropin-releasing hormone receptor (GnRHR) small molecule agonists, calcium flux assay in GnRHR-HEK293 cells (AID 1920063); also: nearly all actives have a fitted effect of over 35% in size
Chain of Gonadotropin-releasing hormone receptor (Homo sapiens) (P30968 whole entry, looked up): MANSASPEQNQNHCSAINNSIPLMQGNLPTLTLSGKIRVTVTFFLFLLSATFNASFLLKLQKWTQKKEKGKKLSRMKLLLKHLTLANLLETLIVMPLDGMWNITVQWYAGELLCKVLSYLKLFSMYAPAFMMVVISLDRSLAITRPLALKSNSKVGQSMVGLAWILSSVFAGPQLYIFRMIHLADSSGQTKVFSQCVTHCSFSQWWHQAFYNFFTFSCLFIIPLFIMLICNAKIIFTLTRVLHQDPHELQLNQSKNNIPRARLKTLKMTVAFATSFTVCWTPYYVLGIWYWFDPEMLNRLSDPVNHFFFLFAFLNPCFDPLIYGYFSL
In short: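 Compounds dissolved in DMSO are pin-transferred onto dye-loaded GnRHR-HEK293 cells, which were seeded 18 h before at 37 C/5% CO2. Calcium signal is read as fluorescence intensity at 1 s intervals for 3 min.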

[4] = target: KiSS-1 receptor (Homo sapiens) (UniProt Q969F8); experiment: Human kisspeptin (KISS1R) small molecule agonists, calcium flux assay in KISS1R-HEK293 cells (AID 1920064; active = well fitted curve in the direction sought with a large enough effect in the repeat runs; an effect the other way counts as inactive or inconclusive)
Chain of KiSS-1 receptor (Homo sapiens) (Q969F8 whole entry, looked up): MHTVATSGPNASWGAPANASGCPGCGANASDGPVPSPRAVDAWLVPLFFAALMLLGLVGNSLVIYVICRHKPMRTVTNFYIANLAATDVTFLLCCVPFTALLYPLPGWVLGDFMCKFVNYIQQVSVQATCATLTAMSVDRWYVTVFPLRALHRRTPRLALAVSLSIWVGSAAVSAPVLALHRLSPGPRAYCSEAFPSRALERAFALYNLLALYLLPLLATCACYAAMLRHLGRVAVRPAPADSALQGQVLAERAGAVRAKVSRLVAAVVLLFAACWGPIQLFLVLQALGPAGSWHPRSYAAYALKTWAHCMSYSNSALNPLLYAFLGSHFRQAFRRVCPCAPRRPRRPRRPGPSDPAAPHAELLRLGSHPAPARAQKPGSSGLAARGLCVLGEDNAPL
In short: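 Cell line: HEK293, stable human KISS1R. Dye loading 1 h at 37 C after 18 h culture. Read: kinetic fluorescence, 480/540 nm, 3 min at 1 s intervals.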

[5] = G protein-coupled receptor (GPCR) small molecule agonists, calcium flux assay: HEK293 wild type cell line counter screen (AID 1920065)
In short: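 Tox21 10K compounds, 15 concentrations each in triplicate, pin-transferred in DMSO onto dye-loaded cells; kinetic read at 480/540 nm for 3 min, 1 s intervals.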

[6] = p53 small molecule agonists, cell-based qHTS assay with rat liver microsomes (AID 1963578)
In short: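 Metabolic activation is supplied by rat liver microsomes with NADPH (each 0.5 mg/mL final). p53RE-bla cells incubate with compound 16 h at 37 C; reporter activity is measured by LiveBLAzer fluorescence.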

[7] = p53 small molecule agonists, cell-based qHTS assay with human liver microsomes: qHTS cell viability counter screen (AID 1963579); also: nearly all actives have a fitted effect of over 45% in size
In short: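 After the 460/530 nm beta-lactamase read, CellTiter-Glo was added to the same wells and luminescence measured after 30 min at room temperature, giving viability of p53RE-bla cells treated 16 h with compounds plus microsomes and NADPH.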

[8] = p53 small molecule agonists, cell-based qHTS assay: qHTS cell viability counter screen (AID 1963581); also: nearly all actives have a fitted effect of over 45% in size
In short: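 ATP content measured by luminescence in HCT-116 p53RE-bla cells treated 16 h at 37 C, same wells as the reporter screen.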

[9] = p53 small molecule agonists, cell-based qHTS assay (AID 1963582; active = well fitted activation curve with a large enough effect in the signal ratio in the repeat runs, not every such curve was filed as active; the % refers to the signal ratio; also: potency is read from the fitted curve at half-maximal effect)
In short: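 16 h compound exposure (37 C) of p53 response element–bla cells, preceded by 5 h recovery at 37 C/5% CO2; read-out via LiveBLAzer B/G FRET substrate, 2 h RT, fluorescence intensity.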

[10] = target: 5-hydroxytryptamine receptor 2A (Homo sapiens) (UniProt P28223); experiment: 5-hydroxytryptamine receptor 2A (HTR2A) small molecule agonists, cell-based qHTS assay (AID 1963587); also: nearly all actives have a fitted effect of over 30% in size
Chain of 5-hydroxytryptamine receptor 2A (Homo sapiens) (P28223 whole entry, looked up): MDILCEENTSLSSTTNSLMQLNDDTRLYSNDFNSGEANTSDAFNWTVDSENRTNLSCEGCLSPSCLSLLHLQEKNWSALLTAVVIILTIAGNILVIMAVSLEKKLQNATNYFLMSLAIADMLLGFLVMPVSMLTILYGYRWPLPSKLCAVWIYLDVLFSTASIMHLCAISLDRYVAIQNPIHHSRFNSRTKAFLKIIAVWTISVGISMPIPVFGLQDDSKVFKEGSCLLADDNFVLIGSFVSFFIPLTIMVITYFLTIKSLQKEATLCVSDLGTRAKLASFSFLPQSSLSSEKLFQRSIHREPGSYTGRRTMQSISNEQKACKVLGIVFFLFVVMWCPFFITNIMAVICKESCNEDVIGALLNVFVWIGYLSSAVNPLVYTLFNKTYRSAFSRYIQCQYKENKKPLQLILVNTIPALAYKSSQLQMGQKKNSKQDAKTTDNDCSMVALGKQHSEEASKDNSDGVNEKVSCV
In short: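 HTR2A-CHO cells, plated 18 h at 37 C/5% CO2, dye-loaded 1 h at 37 C; compounds in DMSO added by pin tool (agonist mode). Intracellular calcium flux read as kinetic fluorescence on FDSS over 2 min at 1 s intervals.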

[11] = target: Muscarinic acetylcholine receptor M1 (Homo sapiens) (UniProt P11229); experiment: Cholinergic receptor muscarinic 1 (CHRM1) small molecule antagonists, cell-based qHTS assay (AID 1963588); also: nearly all actives have a fitted effect of over 40% in size
Chain of Muscarinic acetylcholine receptor M1 (Homo sapiens) (P11229 whole entry, looked up): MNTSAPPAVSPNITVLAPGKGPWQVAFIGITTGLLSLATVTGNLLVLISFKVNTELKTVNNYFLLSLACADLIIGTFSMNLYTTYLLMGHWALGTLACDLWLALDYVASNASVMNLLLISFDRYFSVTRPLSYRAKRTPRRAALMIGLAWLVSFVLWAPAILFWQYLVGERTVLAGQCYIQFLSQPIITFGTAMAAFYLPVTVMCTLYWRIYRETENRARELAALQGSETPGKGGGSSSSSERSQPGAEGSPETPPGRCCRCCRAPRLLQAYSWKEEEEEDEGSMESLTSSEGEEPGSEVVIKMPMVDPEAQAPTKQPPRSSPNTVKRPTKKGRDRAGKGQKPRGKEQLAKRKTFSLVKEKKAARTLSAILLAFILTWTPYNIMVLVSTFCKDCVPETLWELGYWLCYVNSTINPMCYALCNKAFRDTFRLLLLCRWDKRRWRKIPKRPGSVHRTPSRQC
In short: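 Compounds were tested at 15 concentrations in three independent runs. Dye-loaded CHRM1-CHO cells were exposed 5 min at room temperature before stimulation by acetylcholine added at 50nM. Intracellular calcium was read kinetically on FDSS for 3 min.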

[12] = target: Muscarinic acetylcholine receptor M1 (Homo sapiens) (UniProt P11229); experiment: Cholinergic receptor muscarinic 1 (CHRM1) small molecule agonists, cell-based qHTS assay (AID 1963589); also: nearly all actives have a fitted effect of over 35% in size
In short: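 Homogeneous fluorescence calcium flux, agonist mode. Human M1-expressing CHO cells; compound dosed at 15 concentrations, three independent runs; signal sampled every 1 sec.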

[13] = cAMP Responsive Elements (CRE) small molecule antagonists, cell-based qHTS assay (AID 1963591; active = well fitted inhibition curve with a large enough effect in the signal ratio in the repeat runs, not every such curve was filed as active; the % refers to the signal ratio)
In short: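 First, CRE-bla HEK293T cells settled 18 h at 37 C. Next, compound and 0.25 uM final NKH477 were applied for 3 h. Last, LiveBLAzer B/G substrate was loaded for 2 h at room temperature.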

[14] = target: Beta-2 adrenergic receptor (Homo sapiens) (UniProt P07550); experiment: Adrenergic beta2 receptor (ADRB2) small molecule antagonists, cell-based qHTS assay (AID 1963592); also: series mostly up to about 92 µM; nearly all actives have a fitted effect of over 50% in size
Chain of Beta-2 adrenergic receptor (Homo sapiens) (P07550 whole entry, looked up): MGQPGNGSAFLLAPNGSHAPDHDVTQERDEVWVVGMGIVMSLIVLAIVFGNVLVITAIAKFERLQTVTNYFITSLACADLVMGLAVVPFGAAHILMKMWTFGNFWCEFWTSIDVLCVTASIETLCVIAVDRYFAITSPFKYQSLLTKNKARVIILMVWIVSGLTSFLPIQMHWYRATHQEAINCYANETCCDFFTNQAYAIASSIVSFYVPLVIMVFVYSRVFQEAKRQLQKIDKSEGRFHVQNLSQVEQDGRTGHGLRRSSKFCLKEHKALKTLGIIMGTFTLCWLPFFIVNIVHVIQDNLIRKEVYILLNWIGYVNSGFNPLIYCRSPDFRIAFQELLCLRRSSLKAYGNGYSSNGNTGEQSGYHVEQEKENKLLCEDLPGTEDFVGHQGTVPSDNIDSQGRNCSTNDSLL
In short: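 Assay format: CHO-ADRB2 cells, 18-20hr seeding at 37C/5% CO2, then compound plus 1nM isoproterenol agonist mix for 0.5hr RT. Homogeneous time-resolved fluorescence cAMP detection after 1hr, expressed as 665/615 nm ratio.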

[15] = target: D(2) dopamine receptor (Homo sapiens) (UniProt P14416); experiment: Dopamine D2 receptor (DRD2) small molecule agonists, cell-based qHTS assay (AID 1963594); also: nearly all actives have a fitted effect of over 35% in size
Chain of D(2) dopamine receptor (Homo sapiens) (P14416 whole entry, looked up): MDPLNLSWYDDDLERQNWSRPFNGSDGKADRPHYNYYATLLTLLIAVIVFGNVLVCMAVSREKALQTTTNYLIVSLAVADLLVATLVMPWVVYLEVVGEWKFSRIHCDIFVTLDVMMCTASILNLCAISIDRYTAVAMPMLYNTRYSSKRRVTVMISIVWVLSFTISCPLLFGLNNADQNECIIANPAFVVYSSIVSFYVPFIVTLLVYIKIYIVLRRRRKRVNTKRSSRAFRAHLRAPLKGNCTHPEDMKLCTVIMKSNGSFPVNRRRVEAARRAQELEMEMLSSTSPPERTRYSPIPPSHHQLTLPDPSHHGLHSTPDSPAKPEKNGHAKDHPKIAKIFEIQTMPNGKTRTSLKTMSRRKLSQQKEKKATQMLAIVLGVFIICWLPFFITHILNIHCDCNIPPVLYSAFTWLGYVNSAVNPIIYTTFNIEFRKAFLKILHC
In short: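 HEK293 cells stably expressing DRD2 were cultured 24 h at 37 C, then given Ro20-1724 (0.1 mM final) and compounds for 10 min at room temperature. NKH477 (200nM) was then added for 30 min. cAMP was read by HTRF.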

[16] = p53 small molecule agonists, cell-based qHTS assay with rat liver microsomes: qHTS cell viability counter screen (AID 1963580); also: nearly all actives have a fitted effect of over 45% in size
In short: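 Luminescent ATP readout (CellTiter-Glo, 30 min at room temperature) reports viability of p53RE-bla HCT-116 cells after 16 h at 37 C with test compounds under metabolic activation by rat liver microsomes and NADPH at 0.5 mg/mL final each.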

[17] = target: 5-hydroxytryptamine receptor 2A (Homo sapiens) (UniProt P28223); experiment: 5-hydroxytryptamine receptor 2A (HTR2A) small molecule antagonists, cell-based qHTS assay (AID 1963586); also: nearly all actives have a fitted effect of over 45% in size
In short: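 CHO cells stably expressing human HTR2A were plated for 18 h at 37 C, then loaded with calcium dye for 1 h. Compounds were preincubated 5 min at room temperature before DOI (4 nM solution) was added. Kinetic fluorescence was read for 3 min.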

[18] = cAMP Responsive Elements (CRE) small molecule agonists, cell-based qHTS assay (AID 1963590)
In short: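 HEK 293T cells stably bearing CRE-bla were plated at 2,000 cells per well and rested 18 h. Compounds, positive controls or DMSO were added for 3 h at 37 C. LiveBLAzer B/G substrate was then loaded for 2 h at room temperature.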

[19] = target: D(2) dopamine receptor (Homo sapiens) (UniProt P14416); experiment: Dopamine D2 receptor (DRD2) small molecule antagonists, cell-based qHTS assay (AID 1963595; active = well fitted inhibition curve with a large enough effect in the signal ratio in the repeat runs, with a control signal flat; the % refers to the signal ratio)
In short: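 DRD2-HEK293; 0.1 mM Ro20-1724; cpd 10 min RT; NKH477 200 nM + quinpirole 12 nM, 30 min RT; HTRF cAMP (cAMP-d2/anti-cAMP cryptate), 665/620 nm ratio after 1 h.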

[20] = p53 small molecule agonists, cell-based qHTS assay with human liver microsomes (AID 1963577);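 also: p53 response element beta-lactamase reporter cells with liver microsomes plus NADPH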
In short: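 Steps: plate p53RE-bla cells, incubate 5 h at 37 C; add compound in DMSO; add microsomes (0.5 mg/mL final) and NADPH (0.5 mg/mL final); incubate 16 h at 37 C; add LiveBLAzer, 2 h RT; read fluorescence.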

SMILES	Potency [1]	Potency [2]	Potency [3]	outcome [4]	outcome [5]	Potency [6]	Potency [7]	Potency [8]	Potency [9]	Potency [10]	Potency [11]	Potency [12]	Potency [13]	Potency [14]	Potency [15]	Potency [16]	Potency [17]	Potency [18]	Potency [19]	Potency [20]
CCCC(C)C=O (stereo unspecified)	inactive	inactive	inactive	inactive	inactive	inactive	inactive	inactive	inactive	inactive	inactive	inactive	inactive	inactive	inactive	–	–	–	–	–
CCCOC(=O)c1ccc(N)cc1	inactive	inactive	inactive	inactive	inactive	inactive	–	inactive	inactive	inactive	inactive	inactive	inactive	inactive	inactive	inactive	inactive	inactive	inactive	–
C1=CCCC1	inactive	inactive	inactive	inactive	inactive	inactive	inactive	inactive	inactive	inactive	inactive	inactive	–	inactive	inactive	–	inactive	inactive	inactive	–
Cn1c(=O)[nH]c2ncn(C)c2c1=O	inactive	inactive	inactive	inactive	inactive	–	inactive	inactive	inactive	inactive	inactive	inactive	–	inactive	inactive	inactive	inactive	inactive	inactive	–
O=S(=O)(O)CCO	inactive	inactive	inactive	inactive	inactive	–	inactive	inactive	inactive	inactive	inactive	inactive	inactive	inactive	–	inactive	inactive	inactive	inactive	–
CC(C)C[C@H](NC(=O)OCC1c2ccccc2-c2ccccc21)C(=O)O	inactive	611 nM (active)	inactive	inactive	inactive	–	inactive	inactive	–	inactive	inactive	inactive	–	–	inactive	inactive	–	–	inactive	–
N[C@H]1CN(c2c(F)cc3c(=O)c(C(=O)O)cn(C4C[C@H]4F)c3c2Cl)CC12CC2 (stereo partly specified)	inactive	inactive	inactive	inactive	inactive	–	inactive	–	inactive	–	inactive	inactive	–	–	inactive	inactive	inactive	–	inactive	–
C[N+](C)(C)CCCCCCCCCC[N+](C)(C)C	inactive	inactive	inactive	inactive	–	inactive	inactive	inactive	inactive	inactive	inactive	inactive	inactive	–	inactive	inactive	inactive	inactive	inactive	inactive
CC(C)=CCC1=C(O)c2ccccc2C(=O)C1=O	inactive	60800 nM (active)	inactive	inactive	inactive	inactive	inactive	–	4060 nM (active)	inactive	inactive	inactive	inactive	–	inactive	inactive	inactive	–	–	–
O=C1c2ccccc2C(=O)C1c1ccc2ccccc2n1	inactive	1210 nM (active)	inactive	inactive	inactive	inactive	inactive	inactive	inactive	–	inactive	inactive	inactive	inactive	inactive	–	inactive	inactive	inactive	–
CN1C(=O)CC(c2ccccc2)C1=O (stereo unspecified)	inactive	inactive	inactive	inactive	inactive	inactive	inactive	–	–	inactive	inactive	inactive	inactive	inactive	inactive	inactive	inactive	inactive	inactive	–
c1ccc(COCc2ccccc2)cc1	inactive	inactive	inactive	inactive	inactive	inactive	inactive	inactive	inactive	inactive	inactive	inactive	inactive	inactive	inactive	–	inactive	inactive	inactive	–
CCC(=O)Oc1ccc2c(c1)CC[C@@H]1[C@@H]2CC[C@@]2(C)[C@H]1C[C@@H](OC(=O)CC)[C@@H]2OC(=O)CC	inactive	inactive	inactive	inactive	inactive	inactive	–	inactive	inactive	inactive	inactive	inactive	–	inactive	inactive	inactive	inactive	–	inactive	–
CC(C(=O)O)c1cccc(Oc2ccccc2)c1 (stereo unspecified)	inactive	inactive	inactive	inactive	–	inactive	inactive	inactive	inactive	–	–	–	inactive	inactive	inactive	inactive	–	inactive	inactive	inactive
